Source: PubChem BioAssay AID1645886 (National Center for Advancing Translational Sciences (NCATS), 2021)
Screen size: about 16,000 compounds; about 260 (1.6%) were called active. Another 14% or so got no clear call; they are omitted. This excerpt belongs to a sample that is enriched for actives. Unmarked numbers belong to inactive results. Calls come from the whole dose curve; as a rule, active = well fitted inhibition curve with a large enough effect; inconclusive = small, poorly fitted or top-dose-only effect; inactive = no such curve, though single readings can be large or run the other way.

target: Rap guanine nucleotide exchange factor 4 (Homo sapiens) (UniProt Q8WZA2); assay: Validation qHTS for antagonist of cAMP-regulated guanine nucleotide exchange factor 4 (EPAC2); conditions: EPAC2 Rap1B BODIPY-GDP exchange, fluorescence; series mostly up to 112 µM; activity, negative = inhibition: at the top concentration; note: nearly all actives have a fitted effect of over 40% in size
Sequence (Q8WZA2 whole entry, looked up): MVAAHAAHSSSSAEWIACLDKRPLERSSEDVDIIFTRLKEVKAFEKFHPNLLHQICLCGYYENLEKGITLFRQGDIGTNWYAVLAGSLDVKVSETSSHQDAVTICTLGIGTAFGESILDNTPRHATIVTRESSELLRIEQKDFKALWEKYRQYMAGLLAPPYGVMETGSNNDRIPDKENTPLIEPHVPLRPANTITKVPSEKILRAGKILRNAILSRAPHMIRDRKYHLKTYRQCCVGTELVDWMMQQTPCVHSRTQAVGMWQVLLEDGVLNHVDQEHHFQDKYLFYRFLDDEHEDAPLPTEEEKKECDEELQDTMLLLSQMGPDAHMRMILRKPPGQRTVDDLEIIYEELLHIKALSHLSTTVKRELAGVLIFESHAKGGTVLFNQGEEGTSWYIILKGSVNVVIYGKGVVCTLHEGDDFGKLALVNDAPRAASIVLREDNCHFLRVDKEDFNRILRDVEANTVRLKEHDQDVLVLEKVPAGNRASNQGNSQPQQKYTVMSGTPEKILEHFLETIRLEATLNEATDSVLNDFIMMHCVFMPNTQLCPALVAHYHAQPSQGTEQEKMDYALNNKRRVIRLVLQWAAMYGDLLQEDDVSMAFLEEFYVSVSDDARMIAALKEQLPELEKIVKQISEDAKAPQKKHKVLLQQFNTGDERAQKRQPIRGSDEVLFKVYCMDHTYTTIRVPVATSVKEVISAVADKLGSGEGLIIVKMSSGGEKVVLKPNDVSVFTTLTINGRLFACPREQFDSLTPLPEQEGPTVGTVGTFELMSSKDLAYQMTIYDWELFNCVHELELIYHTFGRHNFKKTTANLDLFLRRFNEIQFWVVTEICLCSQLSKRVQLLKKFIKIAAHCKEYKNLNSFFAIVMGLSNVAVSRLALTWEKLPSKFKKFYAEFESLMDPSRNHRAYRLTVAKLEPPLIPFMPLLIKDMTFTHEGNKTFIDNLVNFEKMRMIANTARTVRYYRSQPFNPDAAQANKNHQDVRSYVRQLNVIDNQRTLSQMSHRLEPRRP
Description: Principle Investigator: Xiaodong Cheng Ph.D. The University of Texas Medical Branch, […], TX MLPCN Grant: NS066510 In multi-cellular eukaryotic organisms, the effects of cAMP are transduced by two ubiquitously-expressed intracellular cAMP receptors, the classic protein kinase A/cAMP-dependent protein kinase (PKA/cAPK) and the more recently discovered exchange protein directly activated by cAMP/cAMP-regulated guanine nucleotide exchange factor (EPAC/cAMP-GEF). Both PKA and EPAC are ubiquitously expressed in all tissues, and an increase in intracellular cAMP levels will lead to the activation of both PKA and EPAC. Therefore, careful dissections of the individual role and relative contribution of EPAC and PKA within the overall cAMP signaling in various model systems are critical for further elucidating the mechanism of cAMP signaling. To date no EPAC-specific antagonists and agonist, as well as isoform-specific agonists have been reported, and developing EPAC-specific pharmacological probes to determine the physiological functions that EPAC play in the overall cAMP-mediated signaling remains a major challenge within the research field. Furthermore, identified regulators of EPAC may lead to new mechanism-based therapeutic strategies specifically targeting the EPAC / cAMP-signaling components as EPAC has been implicated to play important roles in major human pathological conditions such as diabetes, heart disease, and cancer. This qHTS will be used to screen the Molecular Libraries Small Molecule Repository (MLSMR) as a concentration-titration series using the NCGC unique quantitative screening (qHTS) platform to find activators for EPAC1. In addition, this assay will also be used as a counterscreen for the EPAC2 qHTS. This fluorescent based assay is developed and validated for EPAC1 that measures exchange using EPAC effector Rap1 complex with BODIPY-GDP, a GDP analog with a tethered fluorophores. Activators are identified by monitoring the change in fluorescence signal as the exchanged free BODIPY-GDP has a reduced fluorescence compared to Rap1-bound BODIPY-GDP. Increase in signal (activation) is the desired outcome for the EPAC1 agonist while no activity in this assay is desired for the EPAC2 agonist counterscreen. Reference: [1] de Rooij, J., Zwartkruis, F. J., Verheijen, M. H., Cool, R. H., Nijman, S. M., Wittinghofer, A., and Bos, J.L. (1998) Nature 396, 474-477.
Briefly, three uL of reagents (100 nM EPAC2, 250 nM RAP1B-BODIPY-GDP, 50 uM GDP) were dispensed into a 1536-well Greiner black solid-bottom medium binding assay plate. Controls and test compounds (23 nL) were transferred to the plate via a Kalypsys pin tool equipped with a 1536-pin array. The plates were centrifuged at 1,000 rpm for 15 seconds followed by 5 minute incubation at room temperature. The assay plates were read at 5 minute intervals for 30 minutes in the ViewLux plate reader using 480nm excitation and 540nm emission filters. The results were normalized to the agonist positive control of 6.5 mM cAMP.
Potency is the fitted concentration of half-maximal effect.

Structure (SMILES) | activity, negative = inhibition [%] | Potency
CC1C(O)CC2C(C(=O)O)=CO[C@@H](O[C@H]3OC(CO)C(O)C(O)C3O)C21 (stereo partly drawn) | -1.93 | 
COCc1c(C(=O)NC2CCCCC2)cnn1-c1nccc(-c2ccccc2OC)n1 |  | inactive
COc1ccccc1CNc1ccnc(-c2c(C)noc2C)n1 | -31.5 | 
Cc1c(S(=O)(=O)O)oc2c1C(=O)C(=O)c1c-2ccc2c1CCCC2(C)C |  | 44.7 µM (active)
COc1ccccc1C1CN(Cc2ccccc2O)Cc2ccccc2O1 (stereo not drawn) | -26.5 | 
N#Cc1ccccc1-c1ccc2ncnc(NCc3cccnc3)c2c1 | -5.3 | 
COCC1CCCN(Cc2ccc3c(c2)CN(C(=O)c2ccnn2C)CCO3)C1 (stereo not drawn) | -1.55 | 
COc1ccccc1CNc1ncnc2ccc(-c3ccc4c(c3)OCO4)cc12 | -17.6 | 
Cc1cnc(CNc2nc(-c3cccnc3)nc3ccccc23)cn1 | -10.5 | 
O=C(O)CCCc1ccccc1 | -0.0958 | 
COc1ccc(C(=O)N2CCC3(CCCN(C(c4ccccc4)c4ccccc4)C3)CC2)cc1 | -24.7 | 
C/C(Nc1ccc2oc(=O)ccc2c1)=C1/C(=O)CC2[C@@H]1C2(C)C (stereo partly drawn) | 25 | 
CC(C)c1cc(C(=O)N2CCOc3ccc(CN4CCC(Oc5cccnc5)CC4)cc3C2)n[nH]1 | -9.89 | 
COc1ccc2[nH]cc(CCNc3nc(-c4cccc(NS(C)(=O)=O)c4)nc4ccccc34)c2c1 | -18.1 | 
Cc1c(O)cc2c(c1C)O[C@](C)(CCC[C@H](C)CCC[C@H](C)CCCC(C)C)CC2 | -45.9 | 
COc1ccc(-c2nc3cnc(N(C)C)nc3n(Cc3cccs3)c2=O)cc1 | 3.28 | 
Cc1cc(C)cc(CN2CCc3nnc(C(NS(C)(=O)=O)C(C)C)n3CC2)c1 (stereo not drawn) | -17.4 | 
O=C(/C=C/c1cccc(F)c1)NC1CC1 | 28.6 | 
CC(=O)NC(=O)c1ccccc1O | 23.4 | 
COc1ccc(CCCOC(Cn2ccnc2)c2ccc(OC)cc2)cc1 (stereo not drawn) |  | inactive
COCCNc1ncnc2ccc(-c3ccccc3CN(C)C)cc12 | -5.97 | 
Cc1cccc(CNc2ccnc(-c3cccnc3)n2)c1 | -17.6 | 
C[N+](C)(C)CCCCCNCC12CC3CC(CC(C3)C1)C2 | -15.6 | 
CC(=O)O[C@H]1CC[C@@]2(C)C(=CC[C@@H]3[C@@H]2CC[C@]2(C)C(c4cccnc4)=CC[C@@H]32)C1 | -10.2 | 
O=S(=O)(c1ccccc1)N1CCC2(CC1)CN(Cc1nccs1)C2 | -23.4 | 
CN1CCC(=O)N([C@H](CO)Cc2ccccc2)CC1 | 1.88 | 
O=C1c2c(O)cccc2[C@@H]([C@@H]2O[C@H](CO)[C@@H](O)[C@H](O)[C@H]2O)c2cc(CO)cc(O)c21 | -22.2 | 
CS(=O)(=O)Nc1cccc(-c2cncnc2Nc2ccccc2)c1 | -7.64 | 
